# Values joined by “and” are separate entries in the source; they are usually repeats but may differ in a detail not shown here. Equal entries are not always repeated. Results filed as inconclusive are left out. Entries that show only a call come without a potency. Unmarked numbers belong to inactive results. Active and inactive are the calls of the source. The call rests on the fitted dose curve; in most records, active means well fitted curve in the direction sought with a large enough effect; inconclusive means small, poorly fitted or top-dose-only effect, or another doubt; inactive means no such curve, though single readings can be large; an effect the other way counts as inactive or inconclusive.
# What was measured:
# [1] = target: Rap guanine nucleotide exchange factor 3 (Homo sapiens) (UniProt O95398); experiment: Confirmatory qHTS for agonist of cAMP-regulated guanine nucleotide exchange factor 3 (EPAC1) (AID 1645881);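 further: EPAC1 catalysed release of BODIPY-GDP from Rap1B seen as fluorescence loss; nearly all actives have a fitted effect of over 75% in size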
# Sequence of Rap guanine nucleotide exchange factor 3 (Homo sapiens) (O95398 whole entry, looked up): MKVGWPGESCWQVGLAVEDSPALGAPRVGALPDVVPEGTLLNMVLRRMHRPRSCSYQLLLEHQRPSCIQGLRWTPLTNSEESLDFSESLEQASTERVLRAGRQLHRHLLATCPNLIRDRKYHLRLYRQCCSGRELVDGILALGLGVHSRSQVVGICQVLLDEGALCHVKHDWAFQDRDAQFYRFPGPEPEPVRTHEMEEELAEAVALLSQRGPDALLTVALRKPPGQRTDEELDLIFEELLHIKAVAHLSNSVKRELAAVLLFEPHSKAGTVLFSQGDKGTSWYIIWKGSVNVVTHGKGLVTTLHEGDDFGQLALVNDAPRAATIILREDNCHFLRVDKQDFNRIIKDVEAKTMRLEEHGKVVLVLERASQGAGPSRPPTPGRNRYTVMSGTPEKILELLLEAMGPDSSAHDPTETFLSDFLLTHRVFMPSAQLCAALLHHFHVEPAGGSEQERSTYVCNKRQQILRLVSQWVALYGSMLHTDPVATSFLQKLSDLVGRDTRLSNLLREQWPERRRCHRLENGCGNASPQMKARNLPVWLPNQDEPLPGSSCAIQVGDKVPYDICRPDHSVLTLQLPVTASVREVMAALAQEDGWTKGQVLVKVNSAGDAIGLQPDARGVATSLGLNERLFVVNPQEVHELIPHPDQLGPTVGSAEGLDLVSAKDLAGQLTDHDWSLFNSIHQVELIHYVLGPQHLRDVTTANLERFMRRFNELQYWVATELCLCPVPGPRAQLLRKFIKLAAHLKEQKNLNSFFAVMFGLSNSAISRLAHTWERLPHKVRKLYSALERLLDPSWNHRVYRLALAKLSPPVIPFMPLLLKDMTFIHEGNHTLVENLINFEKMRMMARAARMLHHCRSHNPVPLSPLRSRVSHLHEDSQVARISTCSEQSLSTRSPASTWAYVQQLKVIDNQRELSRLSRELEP
# [2] = target: Rap guanine nucleotide exchange factor 4 (Homo sapiens) (UniProt Q8WZA2); experiment: Confirmatory qHTS for agonist of cAMP-regulated guanine nucleotide exchange factor 4 (EPAC2) (AID 1645884);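 further: nucleotide exchange releases bodipy-GDP from Rap1 and this lowers its fluorescence; nearly all actives have a fitted effect of over 65% in size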
# Sequence of Rap guanine nucleotide exchange factor 4 (Homo sapiens) (Q8WZA2 whole entry, looked up): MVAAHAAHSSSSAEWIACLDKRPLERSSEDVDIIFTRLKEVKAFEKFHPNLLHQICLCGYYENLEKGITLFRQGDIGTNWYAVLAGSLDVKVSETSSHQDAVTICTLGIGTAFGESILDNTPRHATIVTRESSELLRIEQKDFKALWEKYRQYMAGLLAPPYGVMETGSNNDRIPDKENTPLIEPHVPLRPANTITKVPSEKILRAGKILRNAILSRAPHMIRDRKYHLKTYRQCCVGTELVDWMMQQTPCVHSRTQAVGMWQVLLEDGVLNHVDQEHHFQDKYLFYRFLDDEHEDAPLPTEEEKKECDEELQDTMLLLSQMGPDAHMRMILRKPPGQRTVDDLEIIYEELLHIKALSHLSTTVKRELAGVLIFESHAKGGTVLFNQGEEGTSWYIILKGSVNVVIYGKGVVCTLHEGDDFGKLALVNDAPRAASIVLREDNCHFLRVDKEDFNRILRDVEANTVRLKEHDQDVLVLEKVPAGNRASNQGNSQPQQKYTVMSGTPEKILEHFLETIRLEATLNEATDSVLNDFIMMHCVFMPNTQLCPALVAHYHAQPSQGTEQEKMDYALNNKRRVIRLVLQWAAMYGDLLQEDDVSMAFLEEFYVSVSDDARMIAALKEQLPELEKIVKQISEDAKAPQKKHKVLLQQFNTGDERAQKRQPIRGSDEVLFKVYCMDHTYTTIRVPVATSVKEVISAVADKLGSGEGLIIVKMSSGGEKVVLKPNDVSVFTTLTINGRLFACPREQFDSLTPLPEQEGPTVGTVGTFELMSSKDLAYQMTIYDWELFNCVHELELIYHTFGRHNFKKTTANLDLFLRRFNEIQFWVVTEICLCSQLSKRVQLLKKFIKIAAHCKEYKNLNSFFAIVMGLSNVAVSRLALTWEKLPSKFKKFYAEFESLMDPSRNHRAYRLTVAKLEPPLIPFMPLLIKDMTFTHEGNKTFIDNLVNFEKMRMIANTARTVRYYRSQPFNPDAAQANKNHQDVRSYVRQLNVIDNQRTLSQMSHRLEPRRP
# [3] = target: Rap guanine nucleotide exchange factor 4 (Homo sapiens) (UniProt Q8WZA2); experiment: Confirmatory qHTS for antagonist of cAMP-regulated guanine nucleotide exchange factor 4 (EPAC2) (AID 1645885); further: nearly all actives have a fitted effect of over 25% in size; further: potency means the concentration at half of the fitted maximal effect
# [4] = target: Rap guanine nucleotide exchange factor 3 (Homo sapiens) (UniProt O95398); experiment: Counterscreen qHTS for antagonist of cAMP-regulated guanine nucleotide exchange factor 3 (EPAC1) (AID 1645888);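 further: fluorescence loss as bound BODIPY-GDP is released from Rap1B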
# Procedure, shortened: (§1)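 Rap1B-BODIPY-GDP 250 nM + GDP 50 uM; cpds 7-pt, final 9.74 nM–152 uM (activator mode) or from 7.32 nM upwards (inhibitor mode); RT; FI 480/540 nm at 5 and 30 min, then ± cAMP, reread.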
# [5] = target: Rap guanine nucleotide exchange factor 3 (Homo sapiens) (UniProt O95398); experiment: Counterscreen qHTS for agonist of cAMP-regulated guanine nucleotide exchange factor 3 (EPAC1) (AID 1645889); further: nearly all actives have a fitted effect of over 40% in size; further: potency means the concentration at half of the fitted maximal effect
# Procedure, shortened: as §1
SMILES,Potency [1],Potency [2],Potency [3],Potency [4],Potency [5],activation [2],"activity change, negative = inhibition [4]",activation [5]
Cc1csc(NC(=O)CSCC(=O)O)c1-c1nc2ccccc2s1,inactive,inactive,inactive,inactive,inactive,,,
Cc1ccc(C)c(Nc2cc(C)nc(-c3ccccc3O)n2)c1,inactive,,inactive,,,"10% [at 17.1 µM, percent relative to cAMP agonist control]",-8.51% [at 30.8 µM],7.83% [at 30.8 µM]
CC(C)(C)N1CC(c2nc3ccccc3n2CCOc2ccccc2)CC1=O (stereo not given),inactive,inactive,inactive,inactive,inactive,,,
Cc1cc(C(=O)Cn2ncc(Cl)c(Cl)c2=O)c(C)n1CC(F)(F)F,inactive,,inactive,,,"1.17% [at 17.1 µM, percent relative to cAMP agonist control]",-8.86% [at 30.8 µM],8.2% [at 30.8 µM]
Cc1ccc(CNC(=O)c2c[nH]n3c(=O)c(Cc4ccc(Cl)cc4)c(C)nc23)cc1,inactive,inactive,inactive,inactive,inactive,,,
CC(C)C(=O)NC(c1ccccc1)c1cc([N+](=O)[O-])c2cccnc2c1O (stereo not given),inactive,,inactive,,,"4.72% [at 17.1 µM, percent relative to cAMP agonist control]",-3.56% [at 30.8 µM],39.4% [at 30.8 µM]
CC1=NCCN1S(=O)(=O)c1c(C(C)C)cc(C(C)C)cc1C(C)C,inactive,inactive,inactive,inactive,inactive,,,
Cc1ccc(SCC(=O)OCC(=O)N(C)CC(=O)Nc2ccc(F)cc2)cc1C,inactive,,inactive,,,"5.96% [at 17.1 µM, percent relative to cAMP agonist control]",-28.7% [at 30.8 µM],26.8% [at 30.8 µM]
Cn1c(N)c(C(=O)CSc2nnc(-c3c[nH]c4ccccc34)n2C2CC2)c(=O)[nH]c1=O,inactive,,inactive,,,"1.91% [at 17.1 µM, percent relative to cAMP agonist control]",2.97% [at 30.8 µM],17.7% [at 30.8 µM]
COCC(=O)Oc1c(Sc2ccccc2[N+](=O)[O-])c(C)nn1C(C)(C)C,inactive,inactive,inactive,inactive,inactive,,,
O=c1cc(-c2c(O)c3ccccc3n(Cc3ccccc3)c2=O)[nH][nH]1,inactive,inactive,inactive,inactive,inactive,,,
Cc1oc2c(cc(NS(=O)(=O)c3ccc(F)cc3)c3ccccc32)c1C(=O)O,inactive,inactive,75.7 µM (active),inactive,inactive,,,
CCOc1cccc(CNc2ccc(O)cc2)c1OCc1ccccc1Cl,inactive,inactive,inactive,inactive,44.7 nM (active) and 79.4 µM (active),,,
CC[C@@H]1CC=C[C@H]2[C@H]1C(=O)N(Cc1ccccc1)[C@H]2c1ccc(C(F)(F)F)cc1,inactive,inactive,inactive,inactive,inactive,,,
Cc1ccc(S(=O)(=O)NC(=O)c2ccc(-c3ccc(C)c4ccccc34)o2)cc1,inactive,inactive,inactive,inactive,inactive,,,
CCc1noc(C)c1C(=O)N1CCCSC1=Nc1ccccc1Cl,inactive,,inactive,,,"0.52% [at 17.1 µM, percent relative to cAMP agonist control]",-10.8% [at 30.8 µM],-1.65% [at 30.8 µM]
Cc1ccc(-c2csc(/C(C#N)=C(\O)CCl)n2)cc1,inactive,,inactive,,,"-6.35% [at 17.1 µM, percent relative to cAMP agonist control]",-2.33% [at 30.8 µM],14.1% [at 30.8 µM]
O=C(N/N=C/c1ccccc1O)/C(=C/c1ccccc1)CCO,inactive,inactive,inactive,inactive,inactive,,,
COc1ccccc1N1CCN(CC(O)COc2ccc(C)cc2C(C)(C)C)CC1 (stereo not given),inactive,inactive,inactive,inactive,inactive,,,
Fc1ccc(-c2nc3ccc(Br)cn3c2Cc2cccc(F)c2)cc1,inactive,inactive,inactive,inactive,inactive,,,

SMILES,Potency [1],Potency [2],Potency [3],Potency [4],Potency [5],activation [2],"activity change, negative = inhibition [4]",activation [5]
O=C(O)c1sccc1SCc1ccc(Cl)c(Cl)c1,inactive,inactive,inactive,inactive,inactive,,,
Cn1c(COc2ccccc2C(C)(C)C)nc2ccccc21,inactive,inactive,inactive,inactive,15.8 µM (active),,,
CCN(CC)C(=O)CSc1nnc(-c2cccs2)n1Cc1ccco1,inactive,inactive,inactive,inactive,inactive,,,
CCOc1ccc(C=NNc2ccc(S(=O)(=O)Nc3ccccc3C(=O)O)cc2[N+](=O)[O-])cc1,inactive,,inactive,,,"-0.564% [at 17.1 µM, percent relative to cAMP agonist control]",6.79% [at 30.8 µM],21.3% [at 30.8 µM]
CN(C)c1ccc(C=C(C#N)C(=O)c2ccccc2)cc1Br,inactive,inactive,inactive,inactive,inactive,,,
Cc1ccc(F)c(S(=O)(=O)NC(=O)C2(C)CCN2C(=O)C2(c3ccc(Cl)cc3)CCC2)c1 (stereo not given),inactive,inactive,inactive,inactive,inactive,,,
CCc1ccc(N=C2NC(=O)/C(=C/c3cc(Br)c(OCC(=O)O)c(OC)c3)S2)cc1,inactive,,inactive,,,"-6.04% [at 17.1 µM, percent relative to cAMP agonist control]",-19.5% [at 30.8 µM],15.5% [at 30.8 µM]
CCOC(=O)C1Nc2ccc(C(F)(F)F)cc2C2C=CCC12 (stereo not given),inactive,,inactive,,,"1.4% [at 17.1 µM, percent relative to cAMP agonist control]",-11.7% [at 30.8 µM],11.6% [at 30.8 µM]
COc1ccc(C(=O)c2nccc3ccccc23)cc1,inactive,inactive,inactive,inactive,inactive,,,
CSc1ccccc1NC(=O)CN1c2ccccc2CC1C (stereo not given),inactive,,inactive,,,"8.71% [at 17.1 µM, percent relative to cAMP agonist control]",-0.569% [at 30.8 µM],44.6% [at 30.8 µM]
CCCC(=O)OCCNc1cc(SCc2ccco2)c2nonc2c1[N+](=O)[O-],inactive,,inactive,,,"4.83% [at 17.1 µM, percent relative to cAMP agonist control]",14.3% [at 30.8 µM],26.5% [at 30.8 µM]
CC(Oc1ccc(Cl)cc1Cl)C(=O)NC1=NN(c2ccccc2)C(=O)C1 (stereo not given),inactive,inactive,inactive,inactive,inactive,,,
Cc1ccc(S(=O)(=O)N/N=C/c2cc(Br)ccc2O)cc1,inactive,inactive,inactive,inactive,inactive,,,
COc1ccccc1NC(=O)CSc1sc2c(O)cc(=O)[nH]c2c1C#N,inactive,,inactive,,,"3.66% [at 17.1 µM, percent relative to cAMP agonist control]",0.384% [at 30.8 µM],12.5% [at 30.8 µM]
NS(=O)(=O)c1ccc(N/N=C/c2ccccc2C(=O)O)c([N+](=O)[O-])c1,inactive,inactive,inactive,inactive,inactive,,,
CNc1ccc(/C=C/C(=O)c2ccc(C)cc2)cc1[N+](=O)[O-],inactive,,inactive,,,"-1.81% [at 17.1 µM, percent relative to cAMP agonist control]",16.3% [at 30.8 µM],21% [at 30.8 µM]
CC(C)(C)NC(=O)COC(=O)c1c2c(nc3ccccc13)CCC2,inactive,,inactive,,,"2.28% [at 17.1 µM, percent relative to cAMP agonist control]",-10.2% [at 30.8 µM],16.3% [at 30.8 µM]
Cc1ccccc1OCC(=O)Nc1ccccc1N1CCC(C)CC1,inactive,inactive,42.6 µM (active),inactive,inactive,,,
CN1CCN(C(=O)c2ccc(COc3ccc(C(C)(C)C)cc3)o2)CC1,inactive,,inactive,,,"8.37% [at 17.1 µM, percent relative to cAMP agonist control]",8.52% [at 30.8 µM],9.82% [at 30.8 µM]
Cc1c(C(=O)OCC(C)C)[nH]c2c1C(=O)CC(c1ccco1)C2 (stereo not given),inactive,inactive,inactive,inactive,inactive,,,
